Results reported in the supplement of paper PMC9399229.
Counter-ions that a name gives are not always drawn. ± gives the standard deviation of the averaged measurements. In all, about 1,900 compounds were measured (“relative cell viability (CellTiter-Glo), compound alone”: median about 1, lowest 2% from about 0.16 on). This excerpt belongs to a sample that is enriched for the lowest values.

What follows are compounds tested on Hep3B (assay: relative cell viability (CellTiter-Glo), compound alone (fraction); higher = more viable cells (less growth inhibition)). Conditions: cabozantinib 0 µM; 4 days.
Compound `C/C(=N\NC(=O)c1cccc(S(=O)(=O)N2CCOCC2)c1)c1cc(Cl)ccc1O` has a relative cell viability of 1.08 ± 0.014.
`COc1ccc(S(=O)(=O)N(C(C)=O)c2ccccc2/C=C/c2cc[n+]([O-])cc2)cc1` was tested, and the relative cell viability was 0.855 ± 0.05.
With `NC[C@@](O)(c1ccc(Cl)cc1)c1ccc(-c2cn[nH]c2)cc1` the relative cell viability was 0.23 ± 0.029.
With `COc1c(C)cnc(Cn2cnc3c(Cl)nc(N)nc32)c1C` the relative cell viability was 0.19 ± 0.017.
Compound `O=C(Cc1cccc(OC(F)(F)F)c1)Nc1ccc(CCCCc2nnc(NC(=O)Cc3ccccn3)s2)nn1` has a relative cell viability of 1.04 ± 0.35.
Compound `O=C1NC(=O)C(c2cnc3ccccn23)=C1c1cn2c3c(cc(F)cc13)CN(C(=O)N1CCCCC1)CC2` has a relative cell viability of 1.28 ± 0.1.
`COc1ccccc1S(=O)(=O)Nc1ccc2c(c1)CN(C)C(=O)N2` was tested, and the relative cell viability was 0.881 ± 0.091.
`Cc1ncc(CCCN(C)C)cc1Nc1ncc2c(n1)-c1ccc(C(F)(F)F)cc1NC(=S)C2` gave a relative cell viability of 0.81 ± 0.023.
With `CNc1nc(Nc2cnn([C@H]3CCN(C4COC4)C[C@@H]3F)c2Cl)ncc1C(F)(F)F` the relative cell viability was 1.14 ± 0.02.
`Clc1ccc(C2(c3ccc(-c4cn[nH]c4)cc3)CCNCC2)cc1` was tested, and the relative cell viability was 0.972 ± 0.2.
For `CC1=C(C(=O)OC2CCCCC2)C(c2ccc([N+](=O)[O-])cc2)C2=C(CC(C)(C)CC2=O)N1` (configuration not stated), the relative cell viability was 1.19 ± 0.022.
`COC(=O)C1=CO[C@@H](O[C@@H]2O[C@H](CO)[C@@H](O)[C@H](O)[C@H]2O)[C@@H]2C(CO)=CC[C@H]12` [Geniposide] showed a relative cell viability of 1.11 ± 0.078.
`COc1ccc(NS(=O)(=O)c2sc3ccc(Cl)cc3c2C)cc1N1CCNCC1` was tested, and the relative cell viability was 0.974 ± 0.19.
`CCNC(=O)C#Cc1ccc2c(C(=Nc3ccc(CN(C)C)cc3)c3ccccc3)c(O)[nH]c2c1` showed a relative cell viability of 0.278 ± 0.007.
With `CCOC(=O)CCNc1cc(N2CCc3ccccc3CC2)nc(-c2ccccn2)n1` the relative cell viability was 0.742 ± 0.084.
For `Cc1cc(OCc2nnc(SC3CCCC3)n2-c2cccnc2)ccc1-c1ccc(S(C)(=O)=O)cc1`, the relative cell viability was 1.07 ± 0.024.
`CCOC(=O)Nc1cc(-c2ccc(C)c(NS(C)(=O)=O)c2)nn2c(C)nnc12` [Bromosporine] showed a relative cell viability of 0.851 ± 0.044.
`CCc1c(O)cc(O)c(C(=O)c2ccc(OCCN3CCOCC3)c(OC)c2)c1CC(=O)N(CCOC)CCOC` gave a relative cell viability of 0.48 ± 0.01.
For `COC(=O)C[C@H](NC(=O)[C@H](C)NC(=O)[C@@H](NC(=O)OCc1ccccc1)C(C)C)C(=O)CF`, the relative cell viability was 1 ± 0.094.
With `NC(=O)c1cccc2[nH]c(-c3ccc(C4CCCN4)cc3F)nc12` (configuration not stated) the relative cell viability was 0.981 ± 0.079.
For `NC1=N[C@@](c2cccc(-c3cncnc3)c2)(c2ccnc(C(F)F)c2)c2cccc(F)c21`, the relative cell viability was 1.34 ± 0.037.
With `COc1cccc2c1C(=O)c1c(O)c3c(c(O)c1C2=O)C[C@@](O)(C(=O)CO)C[C@@H]3O[C@H]1C[C@H](N)[C@@H](O)[C@H](C)O1` [Epirubicin HCl] the relative cell viability was 0.0641 ± 0.0026.
Compound `COc1cccc2c1C(=O)c1c(O)c3c(c(O)c1C2=O)C[C@@](O)(C(C)=O)C[C@@H]3O[C@H]1C[C@H](N)[C@H](O)[C@H](C)O1` [Daunorubicin HCl] has a relative cell viability of 0.0682 ± 0.0026.
Compound `COc1cccc2c1C(=O)c1c(O)c3c(c(O)c1C2=O)C[C@@](O)(C(=O)CO)C[C@@H]3O[C@H]1C[C@H](N)[C@H](O[C@@H]2CCCCO2)[C@H](C)O1` [Pirarubicin] has a relative cell viability of 0.157 ± 0.078.
In the case of `COc1cccc2c1C(=O)c1c(O)c3c(c(O)c1C2=O)C[C@@](O)(C(=O)CO)C[C@@H]3O[C@H]1C[C@H](N)[C@H](O)[C@H](C)O1` [Doxorubicin (Adriamycin)], the relative cell viability is reported as 0.144 ± 0.0086.
`O=C(O)c1cc(I)ccc1NC(=O)[C@H](Cc1ccccc1)NCc1ccccc1` was tested, and the relative cell viability was 1.03 ± 0.032.
Compound `C=CC(=O)N1CCC(Oc2cc3c(Nc4ccc(Cl)c(Cl)c4F)ncnc3cc2OC)CC1` [Poziotinib (HM781-36B)] has a relative cell viability of 0.933 ± 0.022.
For `CN(C)CCN1C(=O)c2cccc3cc(N)cc(c23)C1=O` [Amonafide], the relative cell viability was 1.22 ± 0.09.
With `C=CC(=O)Nc1ccc2ncnc(Nc3ccc(OCc4cccc(F)c4)c(Cl)c3)c2c1` the relative cell viability was 1.41 ± 0.053.
`NC(=O)Nc1cc(-c2cccc(F)c2)sc1C(=O)N[C@H]1CCCNC1` showed a relative cell viability of 0.151 ± 0.016.
In the case of `NC(=O)Nc1sc(-c2ccc(F)cc2)cc1C(N)=O`, the relative cell viability is reported as 1.1 ± 0.043.
For `COc1cc(C(=O)NC2CCCNC2)cc(OC)c1OC` (configuration not stated) [Troxipide], the relative cell viability was 1.07 ± 0.12.
Work on `O=C(NO)c1cccc(C(=O)NCCc2ccccc2)c1` yielded a relative cell viability of 1.16 ± 0.059.
`COc1cc2ncc(-c3ccccc3)nc2cc1OC` [Tyrphostin AG 1296] showed a relative cell viability of 1 ± 0.02.
With `Nc1nccc2c1ncn2C1C=C(CO)C(O)C1O` (configuration not stated) [3-Deazaneplanocin A (DZNeP)] the relative cell viability was 0.933 ± 0.013.
`Cc1nc(C#Cc2ccnc(Cl)c2)c(C)n1-c1ccc(OC(F)(F)F)cc1` was tested, and the relative cell viability was 1 ± 0.056.
Work on `O=C(/C=C/c1ccc2ccccc2n1)c1ccncc1` yielded a relative cell viability of 0.167 ± 0.0076.
With `CCOC(=O)n1ccn(C)c1=S` [Carbimazole] the relative cell viability was 1.02 ± 0.14.
In the case of `CNc1ncnc2c1ncn2[C@@H]1O[C@H](CO)[C@@H](O)[C@H]1O` [N6-methyladenosine (m6A)], the relative cell viability is reported as 1.15 ± 0.042.
For `COc1nc(N)nc2c1ncn2[C@@H]1O[C@H](CO)[C@@H](O)[C@@H]1O` [Nelarabine], the relative cell viability was 1.1 ± 0.035.
`COc1ccc(C[C@H](N)C(=O)N[C@H]2[C@@H](O)[C@H](n3cnc4c(N(C)C)ncnc43)O[C@@H]2CO)cc1` [Puromycin 2HCl] was tested, and the relative cell viability was 0.0517 ± 0.001.
In the case of `c1cc(-c2cnn3cc(-c4ccc(N5CCNCC5)cc4)cnc23)c2cccnc2c1`, the relative cell viability is reported as 0.142 ± 0.013.
Work on `COc1ccc(-c2cnc3c(-c4cccc5ncccc45)cnn3c2)cc1` yielded a relative cell viability of 1.31 ± 0.03.
`COc1cc(-c2cc(-c3ccc(N4CCNCC4)cc3)cnc2C)cc(OC)c1OC` gave a relative cell viability of 0.937 ± 0.023.
Compound `CCCNCC(O)COc1ccccc1C(=O)CCc1ccccc1` (configuration not stated) [Propafenone HCl] has a relative cell viability of 0.855 ± 0.07.
Compound `Cc1cc(-c2ccc(CC(=O)Nc3ccc(-c4cccnc4)cc3)cc2)ccn1` has a relative cell viability of 1.268 ± 0.0057.
With `CC(C=CC(=O)NO)=CC(C)C(=O)c1ccc(N(C)C)cc1` (configuration not stated) [Trichostatin A (TSA)] the relative cell viability was 0.131 ± 0.019.
